Source: PubChem BioAssay
Compounds with a hit are over-represented: about 3% of the library has one in this group of screens.
HEK293 cAMP ctrl – parental HEK293 cAMP activation (counter-screen); 73,000 tested, 2.5% active; parental HEK293 CNG cAMP sensor, membrane potential fluorescence; Potency, µM (highest dose often 57.1 µM), for inactives: at the top dose activation, hits mostly activators; further: potency means the concentration at half of the fitted maximal effect; % of control where 0% means no effect; nearly all actives have a fitted effect of over 55% in size
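Counterscreen for endogenous-receptor signalling: CNG-channel HEK 293 cells report cAMP rise by membrane depolarization. After 60 min dye equilibration with 100 uM RO 20-1724, compounds incubated 30 min before bottom-read fluorescence at 590 nm.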
HBB splicing – alters splicing of the hemoglobin beta chain | HBB splicing reporter cell assay, activation; EGFP reporter with mutant IVS2-654 intron; response scale: normalised to 500 nM splice-correcting PNA | Potency, µM (series often up to 46.1 µM), for the others: at the top dose activation, usual class: activators | 65,000 tested, 0.06% active; further: potency means the concentration at half of the fitted maximal effect; 0% is about no effect
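HeLa cells stably expressing EGFP interrupted by mutant beta-globin intron 2 (IVS2-654), 500/well in 2% FCS. Treated with compound for 2 days at 37C. Splicing correction scored as total well GFP intensity (488 nm excitation, 500-520 nm emission); 500 nM antisense PNA served as control.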
Epigenetic mod – derepresses silenced GFP locus in mouse C127i cells. mouse C127i GFP locus derepression, cytometry, 30 h. Potency, µM (top dose mostly 46.1 µM), for the others: at the top dose GFP derepression (activation). 68,000 tested, 0.09% active; further: % of control where 0% means no effect
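Read-out is the number of GFP-positive cells, scored as fluorescent objects 20 to 120 um wide, reflecting derepression of a silenced CMV-GFP reporter in murine C127i cells after 30 h compound exposure at 37 C.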
Ub-GFP proteasome – proteasome inhibitors stabilizing ubiquitin-GFP reporter; Ubiquitin-GFP reporter cells, proteasome inhibition, GFP fluorescence; response scale: untreated = 0%, 10 µM MG-132 = 100%; Potency, µM (titrated, usually from 45.9 µM), without a hit: at the top dose activation (GFP accumulation), usual class: activators; 67,000 tested, under 10 active; AID 526; active means well fitted activation curve with a large enough effect, not every such curve was filed as active; inconclusive means small, poorly fitted or top-dose-only effect, or another doubt; inactive means no such curve, though single readings can be large or run the other way; further: potency means the concentration at half of the fitted maximal effect
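Reporter cells (U2OS, ubiquitin-G76V-GFP fusion) are plated overnight, then treated 4 hr at 37 °C with compound titrations from 46 uM down to 2.9 nM. Activity is scaled against untreated cells and 10 uM MG-132.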
TSHR agonist – agonists of human thyroid stimulating hormone receptor | P16473 | HEK293-CNG-TSHR cells (CNG channel as cAMP sensor), membrane potential dye, cAMP | Potency, µM (top dose mostly 57.1 µM), without a hit: at the top dose activation, most hits filed as activators | 73,000 tested, 0.48% active | AID 926; active means well fitted activation curve with a large enough effect in the main read-out, with a control signal flat, not every such curve was filed as active; inconclusive means small, poorly fitted or top-dose-only effect, or a change in a side signal; inactive means no such curve, though single readings can be large or run the other way; % of control where 0% means no effect;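 further: the control signal comes from parental cells without the receptor; potency means the concentration at half of the fitted maximal effect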
Target sequence (P16473 whole entry, looked up): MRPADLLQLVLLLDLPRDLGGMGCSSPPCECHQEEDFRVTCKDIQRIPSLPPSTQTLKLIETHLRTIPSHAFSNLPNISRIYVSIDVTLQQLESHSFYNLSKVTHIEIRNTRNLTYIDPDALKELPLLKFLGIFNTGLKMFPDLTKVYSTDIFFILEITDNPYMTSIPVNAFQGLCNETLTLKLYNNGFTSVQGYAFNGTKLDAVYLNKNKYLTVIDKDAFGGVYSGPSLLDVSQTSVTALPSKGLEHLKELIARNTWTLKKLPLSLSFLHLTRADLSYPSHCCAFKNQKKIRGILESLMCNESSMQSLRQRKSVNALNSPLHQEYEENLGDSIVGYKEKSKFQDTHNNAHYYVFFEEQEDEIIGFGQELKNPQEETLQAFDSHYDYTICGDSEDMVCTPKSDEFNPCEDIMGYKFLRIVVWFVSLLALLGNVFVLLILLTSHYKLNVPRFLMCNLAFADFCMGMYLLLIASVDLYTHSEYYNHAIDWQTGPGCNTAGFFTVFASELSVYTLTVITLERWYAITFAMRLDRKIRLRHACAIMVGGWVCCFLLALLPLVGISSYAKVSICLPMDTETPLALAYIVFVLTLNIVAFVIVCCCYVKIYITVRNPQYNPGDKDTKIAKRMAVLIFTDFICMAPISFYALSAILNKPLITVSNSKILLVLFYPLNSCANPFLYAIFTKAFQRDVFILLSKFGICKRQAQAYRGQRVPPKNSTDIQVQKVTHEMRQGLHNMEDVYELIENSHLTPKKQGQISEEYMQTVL
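HEK 293 cells stably expressing TSHR and a modified CNG channel, with CNG-only parental cells as counterscreen, were preloaded 60 min at room temperature with membrane potential dye containing 100 uM RO 20-1724. Compound exposure was 30 min, and depolarization was read as fluorescence at 590 nm.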
An asterisk follows results filed as active; ? = inconclusive; nt = not tested or not shown; ! = not confirmed by another sample; [ ] = dose if it differs, or a comment. Unless noted, the call rests on the fitted dose curve; in most records, active means well fitted curve in the direction sought with a large enough effect; inconclusive means small, poorly fitted or top-dose-only effect, or another doubt; inactive means no such curve, though single readings can be large; an effect the other way counts as inactive or inconclusive.

SMILES	HEK293 cAMP ctrl	HBB splicing	Epigenetic mod	Ub-GFP proteasome	TSHR agonist
O=C(NC1c2ccccc2-c2ccccc21)N1CCCCC1	3.2µM*	-1%[0.0738 µM]	0%	23%[9.17 µM]	?
C=C1CC[C@@H]2O[C@]2(C)CC[C@@H]2[C@H]1CC2(C)C	12%	nt	9%[9.22 µM]	-2%	7%
COc1ccc(-c2coc3ccc(O[C@@H]4O[C@@H](COC(C)=O)[C@@H](OC(C)=O)[C@@H](OC(C)=O)[C@H]4OC(C)=O)cc3c2=O)cc1	3%	nt	0%[9.22 µM]	10%	2%
Nc1nonc1-c1noc(N2CCCCC2)n1	10µM*	1%[1.84 µM]	-2%	7%	?
CC(C)c1nc(-c2c(N)n(C)c(=O)n(C)c2=O)sc1C(=O)C(C)(C)C	16µM*	0%[57.5 µM]	2%	1%	?
O=C(NCc1ccccc1)c1ccc(Cc2nc3ccccc3[nH]2)cc1	5%	nt	nt	nt	-6%
Oc1cccc2ccc(SSc3ccc4cccc(O)c4n3)nc12	5%[11.4 µM]	5%[9.22 µM]	3%[9.22 µM]	-5%[9.17 µM]	4%[11.4 µM]
CN1CCc2ccccc2[C@@H]1Cc1ccccc1NC(=O)c1sc2ccccc2c1Cl	12%[11.4 µM]	2%[9.22 µM]	4%[9.22 µM]	-1%[9.17 µM]	nt
O=C1c2ccccc2C(Nc2ccc(F)c(Cl)c2)N1c1ccccn1 (stereo not given)	13%	0%	nt	-6%	20µM*
O=C(CN1CCC(n2nnc3cc(F)ccc32)CC1)Nc1ccccc1N1CCOCC1	6%	-3%	0%	-4%	2%
N#C/C(=C\c1ccc(O)c(O)c1)C(=O)c1ccc(O)c(O)c1	-6%	3%	-1%	-6%	4%
Clc1ccc(Cn2c(CN3CCCC3)nc3ccccc32)cc1	?	-1%[20.6 µM]	-4%[20.6 µM]	-5%[20.5 µM]	?
CN(C)CCn1c(C(=O)Nc2ccccc2)cc2ccccc21	2µM*	0%	6%	-4%	?
Brc1ccc(CSc2nnc(-c3cnccn3)n2Cc2ccco2)cc1	20µM*	3%[0.369 µM]	2%	nt	?
CCC(COC(=O)Nc1cccc(C)c1)NC(=O)OCC(C)C (stereo not given)	?	-4%	2%	-11%	?
COCCNc1nc(C)nc2c1nc(-c1ccccc1)n2CCN1CCCCC1	?	-1%	nt	0%	?
O=C(Nc1cc(C(F)(F)F)ccc1N1CCCCC1)c1ccco1	?	-1%	0%	9%	?
Cn1c(C(=O)OC(C(=O)NC2CCCCC2)c2ccncc2)cc2sccc21 (stereo not given)	16µM*	nt	2%	0%	?
CN1CCCN(C(=O)Cc2c(Cl)cccc2Cl)c2nc3ccccc3nc21	0%	10µM*	4%	-5%	10%
O=C(NCCN1CCOCC1)c1ccc(-n2c(=O)c(=O)[nH]c3ccccc32)cc1	-11%	nt	nt	nt	-7%
COc1ccccc1N1CCN(C(c2ccc(Cl)cc2)c2nnnn2C(C)(C)C)CC1 (stereo not given)	2µM*	nt	-2%	-3%	?
C[C@@H](C(=O)O)c1ccc(C[C@@H]2CCCC2=O)cc1	27%	-1%	-1%	1%	9%
CCC(C)(C)n1nnnc1C(c1ccncc1)N1CCN(c2cccc(OC)c2)CC1 (stereo not given)	2.5µM*	nt	4%	1%	?
CC(=O)OC[C@@H]1O[C@H](C/C=N\OC[C@@H](O)COCc2ccco2)C=C[C@@H]1OC(C)=O	3%[11.4 µM]	0%[9.22 µM]	nt	nt	15%[11.4 µM]
CN(Cc1ccco1)c1nc(-c2ccccc2C(F)(F)F)nc2ccccc12	10µM*	0%	-2%[9.22 µM]	-4%	?
SMILES	HEK293 cAMP ctrl	HBB splicing	Epigenetic mod	Ub-GFP proteasome	TSHR agonist
COC(=O)c1ccccc1NC(=O)CN1CCC(NC(=O)c2ccc(C)cc2)CC1	?	nt	-2%	1%	?
COC(=O)[C@@]1(Cc2ccccc2)[C@H]2c3cc(C(=O)N(C)C)n(CCF)c3C[C@H]2CN1C(=O)c1ccccc1	25µM*	1%	nt	nt	?
O=C(NC1CCCCC1)C(c1cccs1)N(CC1CCCO1)C(=O)c1csnn1 (stereo not given)	?	0%[57.5 µM]	-3%	-1%	?
CC1=C(C(=O)Nc2ccccc2)C(c2ccc3c(c2)OCO3)C2=C(CCCC2=O)N1 (stereo not given)	16µM*	-1%	0%	-4%	?
CCC(C)(C)n1nnnc1CN(Cc1cc2cc(OC)ccc2[nH]c1=O)C1CCCC1	20µM*	-3%	0%	4%	?
Cc1cccc(OCCCC(=O)Nc2ccc(N3CCOCC3)cc2)c1	13%[11.4 µM]	-1%[0.0738 µM]	2%	-3%[9.17 µM]	3.2µM*
c1cncc(CNc2cc(-c3ccc4c(c3)OCO4)ncn2)c1	22%	-1%	0%[9.22 µM]	-4%	1%
CCc1nnc(NC(=O)CSc2nnc(-c3ccccc3O)n2-c2ccc(C)cc2C)s1	20µM*	-1%	-2%	0%	?
CCCCn1c(CN(C)Cc2ccccc2)nc2c1c(=O)n(C)c(=O)n2C	16µM*	-1%	0%	0%	?
O=C(NCc1ccc2c(c1)OCO2)c1ccc2snnc2c1	7.9µM*	-5%	-1%	-2%	?
S=C(S)NCCN1CCNCC1	7%[11.4 µM]	1%[9.22 µM]	2%[9.22 µM]	6%[9.17 µM]	-5%[11.4 µM]
CCCC(c1nnnn1C(C)(C)CC)N1CCN(C2CCCC2)CC1 (stereo not given)	1µM*	-1%	-2%	-2%	?
COc1ccc(C(=O)c2coc3ccc(O)c(CN(C)C)c23)cc1	32µM*	0%	nt	-8%	?
O=C(O)c1ccc(Cl)c(S(=O)(=O)Nc2ccccc2)c1	-3%	nt	nt	nt	-5%
O=C(Nc1ccccc1)c1ccc(Cc2nc3ccccc3[nH]2)cc1	-11%	nt	nt	nt	-5%
CCN(CC)S(=O)(=O)c1ccc(N2CCCC2)c(C(=O)OCC(=O)/C(C#N)=C(\C)N)c1	15%	-1%	-1%	-4%	25µM*
CCN1C(=O)[C@@H]2[C@H]3C(=CC[C@@H]2C1=O)C1(OCCCO1)[C@H]1O[C@@H]1[C@H]3O	-3%[11.4 µM]	2%[9.22 µM]	nt	nt	2%[11.4 µM]
Nc1nc(Cl)nc2c1ncn2[C@@H]1O[C@@H](CO)[C@@H](O)[C@H]1O	7.9µM*	0%	-2%	0%	?
CCCCN(CC)S(=O)(=O)c1cccc2cccnc12	20µM*	-2%	nt	4%	?
COCCn1nnnc1C(c1cccs1)N1CCN(c2nc3ccccc3s2)CC1 (stereo not given)	20%	-2%	0%	-4%	13%
CC(=O)NC(CCS(C)(=O)=O)C(=O)Nc1cccc(C)c1 (stereo not given)	3.2µM*	1%	nt	0%	?
CCNc1nc(NCC)nc(-n2nc(C)cc2C)n1	1%	0%	?	9%	-17%
O=C(CSc1nnnn1-c1ccccc1)N1CCc2ccccc2C1	16µM*	-3%	3%	-3%	?
